This passage reports z-score and composite z-score results from PubChem BioAssay.

Calls of active or inactive are those of the source. Unless noted, how the calls were made is not given here.

A short description of experiment [1]: resazurin metabolic signal in HepG2 cells – cell-based, resazurin fluorescence, 24 h, PK04 Diversity Set, profiling panel (AID 1172). Further: test concentration not given here. To be noted: HepG2 viability, higher = more signal.
Experiment [2] can be described thus: budding yeast growth changes without added modifier – OD600, strain BY4716, 24 h, basal condition, primary screen (AID 1173). The conditions noted are these: S. cerevisiae BY4716 growth, OD600, 24 h; higher = more signal, called active from +8 up or from −8 down.
The nature of experiment [3]: viability profiling in MM1S myeloma cells – cell-based, resazurin fluorescence, basal, 24 h, PK04 Diversity Set, profiling panel (AID 1174).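 Further: MM1S multiple myeloma cell line; test concentration not given here.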 To be noted: higher = more signal, called active from +8 up or from −8 down.
Experiment [4] concerns the target Dihydroorotate dehydrogenase (quinone), mitochondrial (Plasmodium falciparum (isolate 3D7)) (UniProt Q08210). Description: inhibition of P. falciparum DHODH – biochemical, C-terminal His tag, absorbance 600 nm, primary screen (AID 1175).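 Further: recombinant parasite enzyme with a five histidine tag at its C terminus; test concentration not given here.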 The conditions noted are these: PfDHODH enzyme, DCIP absorbance 600 nm; higher = more signal, called active from +8 up or from −8 down.

The nature of experiment [5]: inhibition of PAO1 biofilm formation – strain PAO1, LB-PBS medium, absorbance 600 nm, primary screen (AID 1176). Further: test concentration not given here. To be noted: P. aeruginosa PAO1 growth/biofilm, A600, 12 h; higher = more signal.
Experiment [6] is described as follows: growth modulation of vineyard yeast isolate – strain RM11-1a, OD600, basal, 24 h, primary screen (AID 1177).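 Further: cultures grown under basal conditions with no added stressor; test concentration not given here.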 The conditions noted are these: S. cerevisiae RM11-1a growth, OD600, 24 h; higher = more signal, called active from +8 up or from −8 down.
Experiment [7] can be described thus: growth of efflux-deficient E. coli DRC39 – strain DRC39, OD650, 24 h, E. coli filamentation inducers, primary screen (AID 1178).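 Further: growth measured as culture turbidity by optical density at 650 nm; test concentration not given here.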 To be noted: E. coli DRC39 acrAB, higher = more signal, called active from +8 up or from −8 down.
A short description of experiment [8]: growth of efflux-deficient E. coli DRC39 – strain DRC39, OD650, 48 h, E. coli filamentation inducers, primary screen (AID 1179).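 Further: screen aims at cell division blockers that make cells filament.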 To be noted: E. coli DRC39 delta-acrAB growth, higher = more signal, called active from +8 up or from −8 down.
Experiment [9] in a line: viability profiling in RPMI8226 myeloma cells – cell-based, resazurin fluorescence, basal, 24 h, PK04 Diversity Set, profiling panel (AID 1180).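 Further: RPMI8826 multiple myeloma cell line at 5000 cells per well; test concentration not given here.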 The conditions noted are these: higher = more signal. (In general: The colour change of resazurin is a common sign of viable cells or microbes.)
Experiment [10] deals with E3 ubiquitin-protein ligase XIAP (Homo sapiens) (UniProt P98170). In words: small molecules binding XIAP protein – biophysical, small-molecule microarray, fluorescence 635 nm, primary screen (AID 1181).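 Further: score merges 667 nm emission and signal to noise over triplicate slides.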 To be noted: higher = more signal.
Chain of E3 ubiquitin-protein ligase XIAP (Homo sapiens) (P98170 whole entry, looked up): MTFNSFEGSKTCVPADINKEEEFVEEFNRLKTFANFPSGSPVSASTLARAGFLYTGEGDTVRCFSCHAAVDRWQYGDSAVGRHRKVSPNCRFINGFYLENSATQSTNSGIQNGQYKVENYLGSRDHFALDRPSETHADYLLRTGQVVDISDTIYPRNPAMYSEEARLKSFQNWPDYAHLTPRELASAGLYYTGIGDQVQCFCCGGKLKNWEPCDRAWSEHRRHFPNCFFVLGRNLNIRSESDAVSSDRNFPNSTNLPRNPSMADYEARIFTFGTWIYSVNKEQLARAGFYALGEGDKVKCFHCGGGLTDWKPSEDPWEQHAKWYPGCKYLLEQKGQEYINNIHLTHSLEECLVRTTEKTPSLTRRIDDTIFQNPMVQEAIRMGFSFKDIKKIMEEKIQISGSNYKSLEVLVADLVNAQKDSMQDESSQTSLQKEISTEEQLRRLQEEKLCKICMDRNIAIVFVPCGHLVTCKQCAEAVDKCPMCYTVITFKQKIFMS

Chain of Dihydroorotate dehydrogenase (quinone), mitochondrial (Plasmodium falciparum (isolate 3D7)) (Q08210 whole entry, looked up): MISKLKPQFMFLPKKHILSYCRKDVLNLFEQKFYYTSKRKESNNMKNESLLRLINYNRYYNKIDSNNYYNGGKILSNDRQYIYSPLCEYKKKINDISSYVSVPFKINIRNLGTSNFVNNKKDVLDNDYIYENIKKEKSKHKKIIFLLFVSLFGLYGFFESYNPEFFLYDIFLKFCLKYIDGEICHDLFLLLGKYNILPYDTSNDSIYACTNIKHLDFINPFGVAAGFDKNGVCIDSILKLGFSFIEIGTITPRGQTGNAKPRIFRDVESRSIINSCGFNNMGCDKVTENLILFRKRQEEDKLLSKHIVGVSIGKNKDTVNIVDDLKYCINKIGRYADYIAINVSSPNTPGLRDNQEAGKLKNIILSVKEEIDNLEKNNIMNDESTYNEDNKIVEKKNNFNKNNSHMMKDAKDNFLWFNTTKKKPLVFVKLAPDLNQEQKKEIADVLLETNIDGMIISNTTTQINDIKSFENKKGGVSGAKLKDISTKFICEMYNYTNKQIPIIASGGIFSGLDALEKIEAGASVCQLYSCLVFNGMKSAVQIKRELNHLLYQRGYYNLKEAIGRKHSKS

As for `COC(=O)[C@H](C)NC(=O)CCC1CC(OC(=O)NCc2ccc3c(c2)OCO3)CC2(CCCC(COC(=O)NCCC(C)C)O2)O1` (stereo not given in full), the z-score in [1] was 0.506; in [2], -0.43 (inactive); in experiment [3] it was -0.274 (inactive); in [5], -0.294 (inactive); in experiment [6] it was -0.774 (inactive); in experiment [7], 0.909 (inactive). Besides, the z-score in experiment [8] is -0.804 (inactive); in experiment [9], 0.0961. The composite z-score in [4] is -0.558 (inactive); in experiment [10], 0.0245.

Consider `O=C1C=C[C@@H](O)[C@@H]2[C@@H]3C(=O)N(c4cccc(Oc5ccccc5)c4)C(=O)[C@@H]3CC[C@@H]12`, for which the z-score in experiment [1] was -0.553; in experiment [2], -1.82 (inactive); in experiment [3], -0.136 (inactive); in [5] it was 0.188 (inactive); in experiment [6], -0.518 (inactive); in experiment [7] it was 0.318 (inactive). For the same compound, the z-score in experiment [8] was -1.71 (inactive); in experiment [9], 0.088. The composite z-score in experiment [4] was -2.96 (inactive); in experiment [10], 0.242.

Regarding `C[C@H]1CC[C@H]2C(=O)O[C@H](CO)CN2[C@@H]1c1ccc(Br)cc1`, the z-score was 0.72 in [1]; -8.2 (active) in experiment [2]; 0.678 (inactive) in experiment [3]; 0.441 (inactive) in experiment [5]; -0.356 (inactive) in experiment [6]; 0.342 (inactive) in [7]. In addition, the results for the z-score in [8] and in experiment [9] were -0.016 (inactive) and -0.817, respectively. In addition, the composite z-score in experiment [4] was 0.586 (inactive); in experiment [10] it was 0.0733.

With `CC#CCOCCC=C1c2ccccc2[C@@H](OC)[C@@H]1C`, the z-score was 0.651 in experiment [1]; -1.71 (inactive) in experiment [2]; -0.725 (inactive) in experiment [3]; 0.204 (inactive) in experiment [5]; -0.551 (inactive) in experiment [6]; -0.158 (inactive) in experiment [7]. Further, the z-score in experiment [8] is 0.212 (inactive); in experiment [9], 0.258. The composite z-score is -0.412 (inactive) in experiment [4] and 2.61 in experiment [10].

As for `CO[C@H]1COC(=O)[C@H](C)COC(=O)[C@@H](OCc2ccccc2)C=C[C@@H]1C`, the z-score in experiment [1] was 0.176; in experiment [2] it was -2.14 (inactive); in experiment [3], -0.114 (inactive); in experiment [5], -0.355 (inactive); in experiment [6] it was -0.077 (inactive); in [7] it was 1.02 (inactive). Further, the figures for the z-score in experiment [8] and in experiment [9] were 0.636 (inactive) and -0.476, respectively. Besides, the composite z-score in [4] is 0.175 (inactive); in [10], -0.138.

With `CC(C)(C)N1C(=O)[C@H]2[C@H]3[C@H](O)[C@H](O)CC(=NOC[C@@H](O)COCc4ccco4)[C@@H]3CC[C@H]2C1=O`, the z-score in experiment [1] is -0.28; in experiment [2] it was 0.382 (inactive); in [3], 0.0017 (inactive); in [5], 0.213 (inactive); in experiment [6] it was -0.0396 (inactive); in experiment [7], -0.323 (inactive). The z-score in experiment [8] is -0.253 (inactive); in experiment [9] it was 0.589. Also, the figures for the composite z-score in [4] and in experiment [10] were -0.0796 (inactive) and -0.173, respectively.

As to `COC(=O)CC=C[C@@H](C)[C@@H](C=NOC[C@@H](O)COCc1ccco1)NS(=O)(=O)c1ccc(C)cc1`, the z-score is -0.8 in [1]; 0.0959 (inactive) in experiment [2]; -0.309 (inactive) in [3]; -0.312 (inactive) in experiment [5]; 0.186 (inactive) in experiment [6]; 0.388 (inactive) in experiment [7]. Besides, the z-score is 0.124 (inactive) in [8] and -0.974 in experiment [9]. Further, the composite z-score was 0.444 (inactive) in experiment [4] and -0.309 in [10].

Consider `CC(CCN1CCc2nc(-c3ccccc3)c(-c3ccccc3)cc2C1)=NOC(C)CN1CCCc2nc(C)c(C)cc21` (stereo not given), for which the z-score in experiment [1] is -0.0686; in experiment [2], -3.98 (inactive); in experiment [3], -0.877 (inactive); in experiment [5], 0.371 (inactive); in experiment [6] it was -0.572 (inactive); in experiment [7], 0.798 (inactive). Moreover, the z-score was -0.391 (inactive) in experiment [8] and -0.469 in experiment [9]. In addition, the results for the composite z-score in experiment [4] and in experiment [10] were 0.417 (inactive) and 0.326, respectively.

With `C[C@@H](c1ccccc1)N1C(=O)[C@H]2[C@H]3[C@H](O)[C@H](O)CC(=NOC[C@@H](O)COCc4ccco4)[C@H]3CC[C@H]2C1=O`, the z-score in [1] was -0.259; in experiment [2], -0.123 (inactive); in experiment [3], 0.899 (inactive); in [5], 0.118 (inactive); in [6] it was -0.286 (inactive); in experiment [7], -0.501 (inactive). In addition, the z-score was -0.267 (inactive) in experiment [8] and 0.0536 in experiment [9]. Further, the composite z-score is -0.222 (inactive) in experiment [4] and -0.102 in [10].

Turning to `CCN1C(=O)[C@H]2[C@H]3[C@H](O)[C@H](O)CC(=NO[C@H](C)c4cn([C@@H]5COC[C@H]5O)nn4)[C@@H]3CC[C@H]2C1=O`, the z-score in experiment [1] is -1.28; in experiment [2], 1.15 (inactive); in experiment [3], -0.917 (inactive); in experiment [5], 1.46 (inactive); in [6], 0.539 (inactive); in experiment [7], 0.319 (inactive). Also, the z-score in [8] is -0.787 (inactive); in experiment [9] it was -0.767. Also, the composite z-score in experiment [4] was 0.871 (inactive); in experiment [10], -0.124.

Regarding `COc1ccc(O[C@H]2C=C[C@@H](c3ccccc3)O[C@@H]2COC(=O)NCc2cccc3ccccc23)cc1`, the z-score in [1] is -0.556; in experiment [2], 0.476 (inactive); in experiment [3], -0.079 (inactive); in experiment [5] it was 0.79 (inactive); in experiment [6], 0.846 (inactive); in [7] it was -0.424 (inactive). In addition, the z-score in experiment [8] is -0.257 (inactive); in experiment [9], 0.283. Also, the composite z-score was -0.0459 (inactive) in experiment [4] and -0.0448 in experiment [10].

As to `O=C1C[C@@H](O)[C@@H](O)[C@@H]2[C@@H]3C(=O)N(Cc4ccccc4)C(=O)[C@@H]3CC[C@H]12`, the z-score is -0.252 in experiment [1]; -0.425 (inactive) in [2]; -0.136 (inactive) in [3]; 0.188 (inactive) in [5]; -0.163 (inactive) in experiment [6]; -0.418 (inactive) in [7]. For the same compound, the z-score in experiment [8] is -0.779 (inactive); in experiment [9], -0.14. Besides, the composite z-score in [4] is 0.318 (inactive); in experiment [10] it was 0.468.
